# From PubChem BioAssay
# The list is not random: actives were taken first. Their share in the collection is about 8.1%.
# Epigenetic derep – Quantitative High-Throughput Screen for Regulators of Epigenetic Control | murine LDR cells, GFP reporter derepression, 30 h | Potency, µM (top dose mostly 53.9 µM), for inactives: top-dose GFP activation, hits mostly activators | 0.2% of 280,000 active | AID 1865, 2009; further: % of control where 0% means no effect; nearly all actives have a fitted effect of over 60% in size
#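 Murine LDR cells bearing a silenced CMV-driven GFP reporter were exposed to compound for 30 h at 37 C. After PBS washes, GFP-positive cells (20-120 um objects) counted by laser-scanning microplate cytometry.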
# ClpP mod – qHTS Assay for Activators of ClpP | 1.9% of 340,000 active | purified B. subtilis ClpP, FRET peptide cleavage, 20 min | ATP-dependent Clp protease proteolytic subunit (Bacillus subtilis (strain 168)), P80244 | Potency, µM (series often up to 57.5 µM), for the others: at the top dose activity change, negative = active; active means well fitted falling curve with a large enough effect; inconclusive means small, poorly fitted or top-dose-only effect; inactive means no such curve, though single readings can be large or run the other way; further: the source files actives as falling curves though it sought activators and does not explain the sign; nearly all actives have a fitted effect of over 65% in size
# Target sequence (P80244 whole entry, looked up): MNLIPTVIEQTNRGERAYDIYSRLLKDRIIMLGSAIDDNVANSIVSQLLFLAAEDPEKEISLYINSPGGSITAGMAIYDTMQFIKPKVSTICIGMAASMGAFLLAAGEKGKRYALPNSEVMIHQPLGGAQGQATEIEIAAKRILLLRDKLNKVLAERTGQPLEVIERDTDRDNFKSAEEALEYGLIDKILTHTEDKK
#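 Buffer: 100 mM Tris/HCl pH8, 100 mM KCl, 0.05% low protease BSA, 2.5% glycerol, 0.01% Tween-20. ClpP 10 microg/mL final; 20 min RT; delta FRET normalized to ADEP and DMSO controls.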
# PINK1 expr mod – A Quantitative High throughput Screen to Identify Chemical Modulators of PINK1 Expression | 0.2% of 410,000 active | Potency, µM (doses to about 76.6 µM), without a hit: at the top dose activation (PINK1 increase), actives largely listed as activators | PINK1 immunofluorescence, high-content cytometry, 24 h; active means well fitted activation curve with a large enough effect; inconclusive means small, poorly fitted or top-dose-only effect; cell line not stated here; further: % of control where 0% means no effect; nearly all actives have a fitted effect of over 65% in size
#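 A stable cell line was treated with compounds at 5 concentrations for 24 hours, with CCCP as control. PINK1 levels and mitochondrial localization were measured by immunofluorescence with mitochondrial, cell and nuclear markers after fixation, read by laser-scanning cytometry.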
# Sfp PPTase inh – qHTS Assay for Inhibitors of Bacillus subtilis Sfp phosphopantetheinyl transferase (PPTase); 4'-phosphopantetheinyl transferase ffp (Bacillus subtilis), Q9F4F7; Biochemical Sfp PPTase activity, qHTS; Potency, µM, without a hit: largest response in the series, negative = inhibition, actives largely listed as inhibitors; 3.5% of 310,000 active; AID 1490, 2009;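 further: the enzyme is Sfp with the accession as filed and its product quenches rhodamine fluorescence; 0% = enzyme reaction without inhibitor and -100% = no enzyme wells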
#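 Sfp 15 nM + cpd, 15 min RT; start w/ rhodamine-CoA 5 uM, BHQ-2-YbbR 12.5 uM (final); 50 mM Hepes pH 7.6, 10 mM MgCl2, 0.01% NP-40, 0.01% BSA; read 525/598 nm at 0 and 30 min.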
# VP16 counter – VP16 counterscreen qHTS for inhibitors of ROR gamma transcriptional activity; Drosophila S2 Gal4-VP16 UAS-luciferase, luminescence, 20 h; AID 2546, 2010; Potency, µM (doses to about 53.6 µM), for the others: at the highest dose activity, negative = inhibition, hits mostly inhibitors; 3.5% of 310,000 active;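 further: Gal4-VP16 expression switched on by copper sulfate through the metallothionein promoter; on the % scale 0 is the no-effect control and ±100 the full control effect; nearly all actives have a fitted effect of over 50% in size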
# RORg inh – qHTS for inhibitors of ROR gamma transcriptional activity. Nuclear receptor ROR-gamma (Mus musculus), P51450. Drosophila S2 Gal4-RORgamma UAS-luciferase reporter, 20 h. Potency, µM (highest dose often 53.6 µM), without a hit: at the highest dose activity change, negative = inhibition, most hits filed as inhibitors. 5.4% of 310,000 active. AID 2551, 2010; further: on the % scale 0 is the no-effect control and ±100 the full control effect; nearly all actives have a fitted effect of over 60% in size
# Target sequence (P51450 whole entry, looked up, the tested form may be a part): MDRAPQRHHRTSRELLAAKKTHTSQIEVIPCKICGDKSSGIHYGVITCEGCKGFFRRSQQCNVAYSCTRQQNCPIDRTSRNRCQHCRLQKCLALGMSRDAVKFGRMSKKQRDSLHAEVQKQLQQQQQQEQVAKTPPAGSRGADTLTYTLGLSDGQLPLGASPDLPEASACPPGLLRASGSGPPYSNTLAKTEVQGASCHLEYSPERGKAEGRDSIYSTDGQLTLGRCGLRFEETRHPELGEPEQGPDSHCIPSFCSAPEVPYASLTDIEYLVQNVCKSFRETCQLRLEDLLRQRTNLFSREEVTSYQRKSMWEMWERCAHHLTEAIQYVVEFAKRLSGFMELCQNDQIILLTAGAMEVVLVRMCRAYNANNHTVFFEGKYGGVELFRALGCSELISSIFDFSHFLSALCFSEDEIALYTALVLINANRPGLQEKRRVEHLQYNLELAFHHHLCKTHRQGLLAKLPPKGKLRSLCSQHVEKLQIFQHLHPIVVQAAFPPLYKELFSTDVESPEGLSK
#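 ROR gamma transcriptional activity was tracked as Gal4-UAS luciferase output in stably transfected Drosophila Schneider cells, with compound added 1 hr before 700 uM copper sulfate induction and a 20 hr ambient-temperature incubation.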
# Active calls of the source: *; ? = inconclusive; · = not tested or not shown; [ ] = dose if it differs, or a comment. Unless noted, the call rests on the fitted dose curve; in most records, active means well fitted curve in the direction sought with a large enough effect; inconclusive means small, poorly fitted or top-dose-only effect, or another doubt; inactive means no such curve, though single readings can be large; an effect the other way counts as inactive or inconclusive. Potency means the concentration at half of the fitted maximal effect.
SMILES,Epigenetic derep,ClpP mod,PINK1 expr mod,Sfp PPTase inh,VP16 counter,RORg inh
O=C(C1CC1)N1CCC(c2nc(-c3ccc(S(=O)(=O)NCC4CCCO4)cc3)no2)CC1 (stereo not drawn),0.0%,0.9%,7.4%[38.3 µM],3.3%,·,25.9%[0.365 µM]
COc1ccc(OCc2ccc(-c3nc(C#N)c(NCc4cccnc4)o3)o2)cc1,3.2%,?,-1.5%,·,·,·
COC(=O)c1cn([C@H]2C[C@@H](C(=O)N3CCCCCC3)N(Cc3ccsc3)C2)nn1,·,·,-0.9%,·,·,·
O=c1c(-c2ccc(F)cc2)nc2cnc(N3CCOCC3)nc2n1C1CC1,·,·,7.2%,27.3%,-4.5%,-11.6%
COc1ccccc1N1CCN(C(=O)C2CCCN(S(=O)(=O)c3ccc4c(c3)CCCN4C(C)=O)C2)CC1 (stereo not drawn),0.0%,0.9%,0.2%,4.0%,7.94µM*,22.7%
COC(=O)c1ccc(COc2ccc3c(C)c(C)c(=O)oc3c2)o1,0.5%,2.82µM*,-1.8%[38.3 µM],-11.4%,-9.6%,19.1%
COc1ccc(C2=NN(c3ccc(C(=O)O)cc3)C(c3ccc(OC)c(OC)c3)C2)cc1 (stereo not drawn),·,·,-1.8%,-6.0%,-15.4%,7.08µM*
CN(C)C1C(=O)C(C(N)=O)C(=O)C2(O)C(=O)C3C(=O)c4c(O)ccc(Cl)c4C(O)C3CC12 (stereo not drawn),-0.9%,·,·,-9.5%,-8.0%,-11.3%
COc1ccc(OC)c(NC(=S)NCc2cccs2)c1,0.9%,-0.3%,-0.4%,16.8%,?,14.1µM*
CCNc1nc(NCC)nc(N(C)N)n1,2.5%,2.5%,-0.3%,10.4%,?,7.08µM*
CC(C)(C)n1nnnc1C(c1cccnc1)N1CCN(c2cccc(C(F)(F)F)c2)CC1 (stereo not drawn),-0.1%,-0.3%,-0.9%,4.7%,-6.5%,26.4%
CCOC(=O)CNc1c(-c2ccc(O)cc2)nc2ccccn12,-1.0%,31.6µM*,2.5%[38.3 µM],-8.6%,2.0%,-14.4%
O=c1oc2cc(OCc3ccc([N+](=O)[O-])cc3)ccc2c2c1CCCC2,1.5%,-6.6%,6.3%,0.2%,0.6%,30.3%
CC1=NN(C(=O)CCc2ccc3c(c2)OCO3)C(O)(C(F)(F)F)C1 (stereo not drawn),-4.8%,0.6%,3.9%,0.4%,2.24µM*,4.47µM*
Cc1ccc(C(=O)/C=C\NCc2ccccc2)cc1,?,1.1%,-1.0%,89.1µM*,?,6.8%
O=C(C[n+]1cccc2ccccc21)c1ccccc1,0.0%,-11.6%,2.3%,?,-9.8%,2.1%
CCOC(=O)N1CCC2(CC1)CC(=O)c1c(ccc3oc(C(=O)O)c(C)c13)O2,0.0%,35.5µM*,-0.1%,21.0%,0.0%,-3.4%
COCc1c(C(=O)N/N=C(/C)c2cccs2)nnn1-c1nonc1N,·,·,7.1%,14.1%,-1.0%,-18.7%
CSc1ccc(C2C(C#N)=C(N)Oc3c2ccc(=O)c2c(C)oc(C)c32)cc1 (stereo not drawn),0.9%,1.3%,?,56.2µM*,?,6.31µM*
Cc1ccccc1-c1nc2cc(N)ccc2o1,0.0%,-7.0%,-0.4%,2.6%,1.9%,-26.2%
Cc1ccc(C(=O)Nc2ccc(Br)cc2)cc1S(=O)(=O)Nc1ccccn1,1.1%,28.2µM*,?,10.4%,-14.3%,4.4%
Cc1ncc(CO)c(/C=N/NC(=S)Nc2ccc(F)cc2)c1O,0.0%,-13.0%,1.2%,-16.8%,?,?
Cn1c(=S)[nH]c2c(c1=O)C(C)(C)Cc1ccccc1-2,-0.2%,·,2.4%,?,?,-3.2%
O=C(/N=C1\NC(=O)C(F)(C(F)(F)F)S1)NC1CCCCC1 (stereo not drawn),1.1%,-4.0%,-0.7%,12.6µM*,-3.8%,-17.6%
CN(C)c1ccc(C(CNC(=O)c2ccccc2)N2CCc3ccccc32)cc1 (stereo not drawn),?,-14.2%,-1.1%,·,·,·
SMILES,Epigenetic derep,ClpP mod,PINK1 expr mod,Sfp PPTase inh,VP16 counter,RORg inh
CC(C)(C)C(=O)Nc1nnc(-c2ccncc2)o1,0.0%,?,1.0%,-8.7%,17.8µM*,11.2µM*
CCCc1cc(C(=O)NNC(=S)NCc2ccccc2)cs1,0.0%,2.6%,-5.2%[38.3 µM],7.5%,?,4.47µM*
CCOC(=O)Cn1nc(-c2ccc(Cl)cc2)ccc1=O,-0.9%,-5.1%,6.4%[38.3 µM],6.6%,?,0.3%
Cc1ccc(S(=O)(=O)N(C)C)cc1NC(=S)NC(C)CCC(C)C (stereo not drawn),-1.8%,0.2%,?,18.3%,?,12.6µM*
COc1ccccc1NC(=S)NC(=O)C1CC1,-0.1%,0.9%,2.0%,9.6%,?,12.6µM*
CC[C@H](C)[C@H](N)C(=O)N[C@@H](CCCCN)C(=O)N[C@H](C(=O)N[C@@H](C)C(=O)N[C@H](C(=O)O)C(C)C)C(C)C,·,·,·,0.1%,-15.6%,-3.0%
CCOc1ccc2c(O)csc2c1,0.1%,?,0.7%,50.1µM*,15.8%,12.4%
CCOc1ccccc1OCc1nn2c(COc3ccccc3)nnc2s1,0.0%,1.4%,6.0%[38.3 µM],17.8µM*,-3.4%,21.9%
CCCCCn1c(=NC(=O)c2ccco2)c(C(=O)OCC)cc2c(=O)n3ccccc3nc21,0.0%,15.8µM*,1.6%,-5.0%,-11.6%,-6.7%
O=C(c1ccco1)N(Cc1cc2cc3c(cc2nc1N1CCOCC1)CCC3)CC1CCCO1 (stereo not drawn),·,·,0.3%,·,·,·
COc1ccccc1NC(=O)N(CCCN1CCOCC1)Cc1cc2cc3c(cc2[nH]c1=O)OCO3,-0.9%,20µM*,0.1%,-5.1%,-7.6%,-24.1%
C(=C\c1nc(N2CCCCCC2)c2ccccc2n1)/c1ccccc1,2.6%,31.6µM*,35.5µM*,28.2µM*,-16.2%,?
COc1ccc2c(c1)c1nc3ccccc3nc1n2Cc1ccc(OC(C)C)c(OC)c1,?,0.4%,5.2%,14.1µM*,-0.3%,?
CCOc1ccc(/C=N/n2cc(-c3ccccc3)[nH]c2=S)cc1,?,0.4%,1.9%,5.9%,?,1.26µM*
NC(=O)c1ccccc1NS(=O)(=O)c1ccc2c(c1)OCCO2,-3.0%,25.1µM*,·,4.2%,-9.8%,10.0%
COc1ccc(/C=C/C(=O)OCC(=O)Nc2ccc(C)cc2)cc1S(=O)(=O)N1CCOCC1,-0.9%,7.94µM*,0.5%,7.3%,-2.2%,11.6%
O=C(O)c1cccc(C(=O)O)n1,-0.7%,·,·,3.98µM*,-10.6%,1.2%
C=CC[n+]1c(-c2ccc(OC)c(OC)c2)csc1NNC(=O)Nc1ccccc1,-1.4%,-1.3%,·,-27.6%,?,10µM*
Cc1cc(N/N=C/c2ccc(N(C)C)cc2)c2ccccc2n1,·,4.0%,0.2%,14.5%,?,15.8µM*
CCOc1cc(-c2ccc(OC(=O)c3ccc(C)cc3)c(OC)c2)cc(=O)c2c(C)oc(C)c12,?,-0.9%,4.1%,·,·,·
COc1cc(OC)c(/C=N/NC(N)=S)cc1Br,-1.8%,?,12.7%,-13.8%,?,8.91µM*
